From the supplement of paper PMC11732987, “Enantioselective OTUD7B fragment discovery through chemoproteomics screening and high-throughput optimisation” (Communications Chemistry, 2025)

Columns and labels:
Assay in all cases: log2 ratio of Biotin-Ahx-Ub-VS probe labelling (compound/DMSO); higher = less target engagement, active = hit call of the paper (q ≤ 0.05, log2 ratio ≤ -1)
Settings in all cases: treatment time: 3 h
[1] = compound: ClCC(=O)NC1CCCc2ccccc12
How it was run: (§1)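 For activity-based profiling, 495 µg portions of HEK293T lysate in Tris/CHAPS/IGEPAL buffer with protease inhibitors were treated in triplicate with compound at 50 or 200 µM or with DMSO for 3 h. A 1 h incubation with Biotin-Ahx-Ub-VS (0.5 µM final) followed, then NeutrAvidin enrichment, LysC and trypsin digestion and diaPASEF LC-MS/MS. The compound/DMSO base-two log ratios were averaged from median-normalised label-free quantities using an unpaired t-test. Proteins needed at least 2 unique peptides to be included.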

[2] = compound: ClCC(=O)NC1CCOc2ccc(Cl)cc12
How it was run: as §1

[3] = compound: ClCC(=O)NC1CCSc2ccccc12
How it was run: as §1

[4] = compound: ClCC(=O)N[C@H]1CCCc2ccccc12
How it was run: as §1

[5] = compound: Fc1ccc(N2CCN(c3nc4c(CN(C(CCl)=O)CC4)cn3)CC2)cc1.Cl.Cl
How it was run: as §1

Measured: log2 ratio of Biotin-Ahx-Ub-VS probe labelling

UniProt P51784
Sequence of UniProt P51784 (P51784 whole entry): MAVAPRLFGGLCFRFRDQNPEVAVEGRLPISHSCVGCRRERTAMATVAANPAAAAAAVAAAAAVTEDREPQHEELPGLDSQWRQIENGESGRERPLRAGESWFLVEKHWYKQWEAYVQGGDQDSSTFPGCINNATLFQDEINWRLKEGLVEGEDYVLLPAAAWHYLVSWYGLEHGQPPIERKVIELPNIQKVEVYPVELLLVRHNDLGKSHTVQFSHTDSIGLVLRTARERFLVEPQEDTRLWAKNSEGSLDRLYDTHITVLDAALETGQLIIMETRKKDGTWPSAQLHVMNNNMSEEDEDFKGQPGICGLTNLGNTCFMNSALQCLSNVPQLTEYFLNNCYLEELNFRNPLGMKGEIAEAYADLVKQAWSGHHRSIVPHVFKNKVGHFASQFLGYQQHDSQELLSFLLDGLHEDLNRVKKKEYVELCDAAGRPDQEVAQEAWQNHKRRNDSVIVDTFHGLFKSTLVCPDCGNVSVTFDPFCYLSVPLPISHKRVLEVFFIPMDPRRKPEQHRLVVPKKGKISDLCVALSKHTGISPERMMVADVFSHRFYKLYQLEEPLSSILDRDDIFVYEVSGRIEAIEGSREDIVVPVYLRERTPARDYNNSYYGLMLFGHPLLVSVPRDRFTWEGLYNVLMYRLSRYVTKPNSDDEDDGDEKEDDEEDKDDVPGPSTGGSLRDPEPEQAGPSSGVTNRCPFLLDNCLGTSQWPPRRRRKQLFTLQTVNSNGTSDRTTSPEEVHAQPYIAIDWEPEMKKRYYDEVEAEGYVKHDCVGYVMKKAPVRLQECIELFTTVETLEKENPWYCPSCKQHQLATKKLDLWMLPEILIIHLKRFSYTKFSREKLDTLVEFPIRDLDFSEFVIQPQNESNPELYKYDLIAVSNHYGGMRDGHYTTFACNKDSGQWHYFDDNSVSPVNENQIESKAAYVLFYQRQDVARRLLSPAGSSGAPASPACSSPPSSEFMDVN
inactive: [1]; compound concentration: 50uM 0.0554 | [1]; compound concentration: 200uM 0.032 | [2]; compound concentration: 50uM -0.0759 | [2]; compound concentration: 200uM -0.235 | [3]; compound concentration: 50uM 0.214 | [3]; compound concentration: 200uM -0.104 | [4]; compound concentration: 50uM 0.124 | [4]; compound concentration: 200uM -0.322 | [5]; compound concentration: 50uM 0.0256
active: [5]; compound concentration: 200uM -1.01

UCHL3 (UniProt P15374)
Sequence of UniProt P15374 (P15374 whole entry): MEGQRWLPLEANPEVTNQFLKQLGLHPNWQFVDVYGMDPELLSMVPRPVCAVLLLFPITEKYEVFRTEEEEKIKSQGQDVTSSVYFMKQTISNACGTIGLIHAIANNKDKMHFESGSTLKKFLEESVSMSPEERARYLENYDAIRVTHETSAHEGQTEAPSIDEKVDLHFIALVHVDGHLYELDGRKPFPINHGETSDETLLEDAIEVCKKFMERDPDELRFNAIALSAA
inactive: [1]; compound concentration: 50uM -0.203 | [1]; compound concentration: 200uM 0.0177 | [2]; compound concentration: 50uM -0.519 | [2]; compound concentration: 200uM -0.27 | [3]; compound concentration: 50uM -0.0871 | [3]; compound concentration: 200uM -0.294 | [4]; compound concentration: 50uM -0.224 | [4]; compound concentration: 200uM -0.372
active: [5]; compound concentration: 50uM -1.23 | [5]; compound concentration: 200uM -4.19

USP15 (UniProt Q9Y4E8)
Sequence of UniProt Q9Y4E8 (Q9Y4E8 whole entry): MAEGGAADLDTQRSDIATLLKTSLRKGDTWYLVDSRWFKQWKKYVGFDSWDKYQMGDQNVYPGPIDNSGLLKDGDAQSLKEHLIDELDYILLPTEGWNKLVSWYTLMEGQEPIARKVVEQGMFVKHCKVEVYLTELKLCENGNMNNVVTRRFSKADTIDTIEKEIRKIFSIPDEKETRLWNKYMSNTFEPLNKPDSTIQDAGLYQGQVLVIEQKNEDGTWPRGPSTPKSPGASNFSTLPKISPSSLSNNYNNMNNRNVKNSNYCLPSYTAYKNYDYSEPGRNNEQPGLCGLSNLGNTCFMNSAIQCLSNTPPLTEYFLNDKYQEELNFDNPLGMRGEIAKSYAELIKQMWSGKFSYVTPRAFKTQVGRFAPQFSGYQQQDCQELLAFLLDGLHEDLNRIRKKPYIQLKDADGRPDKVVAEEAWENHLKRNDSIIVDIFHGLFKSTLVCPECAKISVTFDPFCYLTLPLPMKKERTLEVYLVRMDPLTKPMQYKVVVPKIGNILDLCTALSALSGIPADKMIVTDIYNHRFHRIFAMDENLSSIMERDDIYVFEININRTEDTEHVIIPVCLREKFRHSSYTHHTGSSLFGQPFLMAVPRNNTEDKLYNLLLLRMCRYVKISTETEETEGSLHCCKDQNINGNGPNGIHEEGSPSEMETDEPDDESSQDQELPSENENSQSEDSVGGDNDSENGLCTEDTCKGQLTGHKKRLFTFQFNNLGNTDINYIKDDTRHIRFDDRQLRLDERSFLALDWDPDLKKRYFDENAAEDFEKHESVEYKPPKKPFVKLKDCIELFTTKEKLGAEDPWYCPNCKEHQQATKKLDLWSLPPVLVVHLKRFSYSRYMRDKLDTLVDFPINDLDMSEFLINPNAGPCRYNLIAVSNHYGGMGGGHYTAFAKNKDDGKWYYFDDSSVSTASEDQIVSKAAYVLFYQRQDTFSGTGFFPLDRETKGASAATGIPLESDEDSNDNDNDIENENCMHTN
active: [5]; compound concentration: 200uM -1.58
inactive: [1]; compound concentration: 50uM -0.0996 | [1]; compound concentration: 200uM -0.0168 | [2]; compound concentration: 50uM -0.328 | [2]; compound concentration: 200uM -0.255 | [3]; compound concentration: 50uM 0.00954 | [3]; compound concentration: 200uM -0.189 | [4]; compound concentration: 50uM -0.0873 | [4]; compound concentration: 200uM -0.249 | [5]; compound concentration: 50uM -0.441

OTUD7B (UniProt Q6GQQ9)
Sequence of UniProt Q6GQQ9 (Q6GQQ9 whole entry): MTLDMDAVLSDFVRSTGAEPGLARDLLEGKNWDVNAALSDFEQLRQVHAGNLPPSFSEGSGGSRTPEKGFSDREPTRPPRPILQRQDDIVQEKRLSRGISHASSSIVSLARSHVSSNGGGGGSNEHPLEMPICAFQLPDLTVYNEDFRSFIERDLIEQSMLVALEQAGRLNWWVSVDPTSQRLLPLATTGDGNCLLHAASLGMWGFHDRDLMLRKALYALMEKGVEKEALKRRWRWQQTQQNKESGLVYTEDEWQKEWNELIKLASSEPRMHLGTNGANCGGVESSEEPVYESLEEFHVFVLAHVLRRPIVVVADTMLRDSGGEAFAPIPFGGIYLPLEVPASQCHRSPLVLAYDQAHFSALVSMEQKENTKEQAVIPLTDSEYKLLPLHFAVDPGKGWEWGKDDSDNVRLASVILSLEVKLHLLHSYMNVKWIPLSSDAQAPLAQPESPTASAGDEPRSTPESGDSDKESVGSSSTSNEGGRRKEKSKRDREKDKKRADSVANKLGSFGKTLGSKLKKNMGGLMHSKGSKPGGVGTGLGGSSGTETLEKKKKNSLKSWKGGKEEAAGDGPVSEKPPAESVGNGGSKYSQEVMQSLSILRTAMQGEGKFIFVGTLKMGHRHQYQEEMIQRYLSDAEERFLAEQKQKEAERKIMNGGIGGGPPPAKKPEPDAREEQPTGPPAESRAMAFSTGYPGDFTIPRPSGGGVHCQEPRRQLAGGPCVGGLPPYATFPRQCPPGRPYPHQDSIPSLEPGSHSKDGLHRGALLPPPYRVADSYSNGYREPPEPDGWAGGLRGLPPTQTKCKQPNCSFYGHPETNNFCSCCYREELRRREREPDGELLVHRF
inactive: [5]; compound concentration: 50uM -0.187
active: [1]; compound concentration: 50uM -4.5 | [1]; compound concentration: 200uM -5.65 | [2]; compound concentration: 50uM -2.75 | [2]; compound concentration: 200uM -5.2 | [3]; compound concentration: 50uM -3.62 | [3]; compound concentration: 200uM -5.08 | [4]; compound concentration: 50uM -5.19 | [4]; compound concentration: 200uM -5.13 | [5]; compound concentration: 200uM -1.57

USP16 (UniProt Q9Y5T5)
Sequence of UniProt Q9Y5T5 (Q9Y5T5 whole entry, looked up): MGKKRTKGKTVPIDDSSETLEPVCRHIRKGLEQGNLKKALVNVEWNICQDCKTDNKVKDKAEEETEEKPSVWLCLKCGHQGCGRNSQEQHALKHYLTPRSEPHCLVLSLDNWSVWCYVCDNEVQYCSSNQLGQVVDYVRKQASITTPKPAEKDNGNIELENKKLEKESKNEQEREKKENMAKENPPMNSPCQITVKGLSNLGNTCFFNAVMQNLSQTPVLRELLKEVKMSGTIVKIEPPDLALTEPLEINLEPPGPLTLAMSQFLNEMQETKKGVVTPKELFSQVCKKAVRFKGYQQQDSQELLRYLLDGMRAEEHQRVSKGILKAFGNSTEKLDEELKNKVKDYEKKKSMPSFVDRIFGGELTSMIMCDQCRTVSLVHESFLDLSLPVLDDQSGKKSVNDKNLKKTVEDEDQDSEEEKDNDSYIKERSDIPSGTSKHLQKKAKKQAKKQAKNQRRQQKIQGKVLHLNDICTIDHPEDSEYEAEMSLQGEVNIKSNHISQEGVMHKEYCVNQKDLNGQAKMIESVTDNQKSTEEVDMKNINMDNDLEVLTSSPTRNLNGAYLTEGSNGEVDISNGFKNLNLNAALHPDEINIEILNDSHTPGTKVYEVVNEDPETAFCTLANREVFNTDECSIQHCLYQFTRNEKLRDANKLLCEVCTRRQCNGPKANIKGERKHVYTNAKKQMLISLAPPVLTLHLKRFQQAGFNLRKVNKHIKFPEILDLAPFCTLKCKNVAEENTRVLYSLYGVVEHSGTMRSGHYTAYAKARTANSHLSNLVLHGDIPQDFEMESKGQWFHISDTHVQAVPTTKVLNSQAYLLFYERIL
inactive: [1]; compound concentration: 50uM -0.384 | [1]; compound concentration: 200uM -0.472 | [2]; compound concentration: 50uM -0.353 | [2]; compound concentration: 200uM -0.626 | [3]; compound concentration: 50uM -0.00515 | [3]; compound concentration: 200uM -0.114 | [4]; compound concentration: 50uM 0.221 | [4]; compound concentration: 200uM 0.339 | [5]; compound concentration: 50uM -0.277 | [5]; compound concentration: 200uM -0.62

UniProt O00487
Sequence of UniProt O00487 (O00487 whole entry): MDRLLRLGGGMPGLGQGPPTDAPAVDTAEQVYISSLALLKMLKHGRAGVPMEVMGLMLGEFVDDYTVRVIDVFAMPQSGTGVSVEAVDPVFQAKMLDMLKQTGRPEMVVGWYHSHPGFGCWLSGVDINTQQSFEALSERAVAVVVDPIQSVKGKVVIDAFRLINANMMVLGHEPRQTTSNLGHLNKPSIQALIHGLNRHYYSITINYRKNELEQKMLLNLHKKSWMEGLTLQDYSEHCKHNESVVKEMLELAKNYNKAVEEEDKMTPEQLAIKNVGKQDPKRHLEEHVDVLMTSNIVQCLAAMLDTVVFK
inactive: [1]; compound concentration: 50uM -0.451 | [1]; compound concentration: 200uM -0.117 | [2]; compound concentration: 50uM -0.207 | [2]; compound concentration: 200uM 0.0311 | [3]; compound concentration: 50uM 0.124 | [3]; compound concentration: 200uM -0.15 | [4]; compound concentration: 50uM -0.0195 | [4]; compound concentration: 200uM -0.0757 | [5]; compound concentration: 50uM 0.285 | [5]; compound concentration: 200uM 0.135

USP46 (UniProt P62068)
Sequence of UniProt P62068 (P62068 whole entry): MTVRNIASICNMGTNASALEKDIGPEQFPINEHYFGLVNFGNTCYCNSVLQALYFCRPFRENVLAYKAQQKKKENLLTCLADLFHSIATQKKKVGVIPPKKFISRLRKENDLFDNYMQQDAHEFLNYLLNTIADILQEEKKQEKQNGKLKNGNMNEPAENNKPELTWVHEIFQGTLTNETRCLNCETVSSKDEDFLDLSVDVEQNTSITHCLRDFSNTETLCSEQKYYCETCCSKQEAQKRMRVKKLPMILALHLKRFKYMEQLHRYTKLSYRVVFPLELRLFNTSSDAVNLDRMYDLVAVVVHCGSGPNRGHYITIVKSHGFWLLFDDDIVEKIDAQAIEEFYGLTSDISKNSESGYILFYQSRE
inactive: [1]; compound concentration: 50uM -0.0934 | [1]; compound concentration: 200uM -0.257 | [2]; compound concentration: 50uM -0.229 | [2]; compound concentration: 200uM -0.251 | [3]; compound concentration: 50uM -0.017 | [3]; compound concentration: 200uM -0.304 | [4]; compound concentration: 50uM -0.00597 | [4]; compound concentration: 200uM -0.413 | [5]; compound concentration: 50uM -0.241
active: [5]; compound concentration: 200uM -1.72

PRPF8 (UniProt Q6P2Q9)
inactive: [1]; compound concentration: 50uM -0.0294 | [1]; compound concentration: 200uM -0.0682 | [2]; compound concentration: 50uM -0.217 | [2]; compound concentration: 200uM -0.0207 | [3]; compound concentration: 50uM 0.0298 | [3]; compound concentration: 200uM -0.0215 | [4]; compound concentration: 50uM 0.0787 | [4]; compound concentration: 200uM -0.0553 | [5]; compound concentration: 50uM -0.0417 | [5]; compound concentration: 200uM -0.137

EIF3F (UniProt O00303)
Sequence of UniProt O00303 (O00303 whole entry): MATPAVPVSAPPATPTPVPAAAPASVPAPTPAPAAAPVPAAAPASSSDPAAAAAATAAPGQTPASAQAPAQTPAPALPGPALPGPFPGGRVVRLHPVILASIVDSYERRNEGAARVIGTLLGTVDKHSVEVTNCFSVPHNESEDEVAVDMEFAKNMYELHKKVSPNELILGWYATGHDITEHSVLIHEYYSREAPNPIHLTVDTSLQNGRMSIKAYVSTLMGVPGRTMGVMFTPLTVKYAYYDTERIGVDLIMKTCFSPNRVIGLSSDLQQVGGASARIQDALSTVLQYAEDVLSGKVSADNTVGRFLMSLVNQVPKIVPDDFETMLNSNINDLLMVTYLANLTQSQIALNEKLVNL
inactive: [1]; compound concentration: 50uM -0.228 | [1]; compound concentration: 200uM 0.0219 | [2]; compound concentration: 50uM -0.17 | [2]; compound concentration: 200uM 0.0998 | [3]; compound concentration: 50uM -0.0176 | [3]; compound concentration: 200uM 0.00311 | [4]; compound concentration: 50uM -0.292 | [4]; compound concentration: 200uM 0.0431 | [5]; compound concentration: 50uM 0.028 | [5]; compound concentration: 200uM 0.0109

FAM105A (UniProt Q9NUU6)
inactive: [1]; compound concentration: 50uM -0.0884 | [1]; compound concentration: 200uM -0.0754 | [2]; compound concentration: 50uM -0.148 | [2]; compound concentration: 200uM -0.0677 | [3]; compound concentration: 50uM 0.0795 | [3]; compound concentration: 200uM -0.0897 | [4]; compound concentration: 50uM 0.0155 | [4]; compound concentration: 200uM -0.0104 | [5]; compound concentration: 50uM 0.239 | [5]; compound concentration: 200uM -0.443

USP10 (UniProt Q14694)
inactive: [1]; compound concentration: 50uM -0.107 | [1]; compound concentration: 200uM 0.139 | [2]; compound concentration: 50uM -0.314 | [2]; compound concentration: 200uM -0.0917 | [3]; compound concentration: 50uM -0.0829 | [3]; compound concentration: 200uM 0.0327 | [4]; compound concentration: 50uM -0.162 | [4]; compound concentration: 200uM 0.0178 | [5]; compound concentration: 50uM -0.0782 | [5]; compound concentration: 200uM -0.162

USP4 (UniProt Q13107)
inactive: [1]; compound concentration: 50uM 0.337 | [1]; compound concentration: 200uM -0.155 | [2]; compound concentration: 50uM -0.21 | [2]; compound concentration: 200uM 0.596 | [3]; compound concentration: 50uM -0.0317 | [3]; compound concentration: 200uM -0.104 | [4]; compound concentration: 50uM -0.54 | [4]; compound concentration: 200uM -0.195 | [5]; compound concentration: 50uM -0.32 | [5]; compound concentration: 200uM 0.659
